The whole screen tested about 2,400 compounds, of which about 580 (24%) were called active. Only a sample is shown. Values without a mark were called inactive.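 Rule for the calls: active = activity change at or above the mean plus 3 SD of buffer wells without dofetilide, per plate; inactive = the rest.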

For the assay, the target named is Potassium voltage-gated channel subfamily KQT member 2 (Rattus norvegicus) (UniProt O88943). Put plainly: rat KCNQ2 channel activation by compounds alone, confirmation, counter-screen for hERG block protector project, cell-based, CHO, FluxOR thallium flux (AID 1942).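 Note: normalized value minus buffer-control mean plus three SD of buffer wells.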 To be noted: CHO-KCNQ2 cells, FluxOR thallium flux fluorescence; at 10 µM; active compounds read high.
Chain of Potassium voltage-gated channel subfamily KQT member 2 (Rattus norvegicus) (O88943 whole entry, looked up): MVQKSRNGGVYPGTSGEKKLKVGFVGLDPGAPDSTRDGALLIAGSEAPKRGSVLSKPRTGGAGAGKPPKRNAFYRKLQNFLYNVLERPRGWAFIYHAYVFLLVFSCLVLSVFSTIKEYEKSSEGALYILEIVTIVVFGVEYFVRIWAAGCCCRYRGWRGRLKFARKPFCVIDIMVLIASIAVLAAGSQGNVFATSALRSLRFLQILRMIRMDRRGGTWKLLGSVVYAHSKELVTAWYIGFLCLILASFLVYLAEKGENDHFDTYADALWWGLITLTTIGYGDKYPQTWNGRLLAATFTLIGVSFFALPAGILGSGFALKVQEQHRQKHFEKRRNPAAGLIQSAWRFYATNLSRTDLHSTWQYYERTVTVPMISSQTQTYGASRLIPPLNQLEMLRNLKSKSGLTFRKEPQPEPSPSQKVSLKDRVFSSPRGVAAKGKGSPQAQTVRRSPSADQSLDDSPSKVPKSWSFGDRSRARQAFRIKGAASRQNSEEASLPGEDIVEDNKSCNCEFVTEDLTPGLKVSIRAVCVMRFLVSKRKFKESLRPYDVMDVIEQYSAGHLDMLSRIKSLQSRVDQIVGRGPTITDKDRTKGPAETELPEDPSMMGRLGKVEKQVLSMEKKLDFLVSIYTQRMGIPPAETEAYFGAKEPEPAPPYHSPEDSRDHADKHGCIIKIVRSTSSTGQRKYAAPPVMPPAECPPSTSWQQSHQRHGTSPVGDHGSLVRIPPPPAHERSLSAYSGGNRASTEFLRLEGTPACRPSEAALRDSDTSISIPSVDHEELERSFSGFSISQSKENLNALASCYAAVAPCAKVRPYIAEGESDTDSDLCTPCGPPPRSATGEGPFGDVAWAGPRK
Consider `Nc1nnc(SCC(=O)OCc2ccc(F)cc2)s1`, for which the activity change, less the hit threshold was -16.7%.
Regarding `CC(NC(=O)c1ccc(F)cc1)c1ccc2c(c1)CCCC2` (configuration not stated), the activity change, less the hit threshold is 26.1% (active).
The value for `O=C1C(=O)N(CCN2CCOCC2)C(c2cccnc2)/C1=C(/O)c1ccc(Cl)cc1` (configuration not stated) was -17.6%; that for `O=C(/C=C/c1ccccc1)Nc1ccc(C(=O)N2CCCCC2)cc1` was -11.4%.
The value for `CCOc1ccc(C(=O)Nc2ccccc2C(=O)O)cc1` was -4%; that for `CC(=O)Nc1nc2c(F)cccc2s1` was -18.4%.
Take `O=c1cc(-c2c(F)c(F)c(F)c(F)c2F)oc2ccccc12`: the activity change, less the hit threshold is 12.2% (active).
The value for `O=C1c2ccccc2C(=O)N1Cc1nc2ccccc2c(=O)n1CCCn1ccnc1` was -20.6%.
The value for `COc1ccc(NC(=O)c2ccccc2SC)cc1OC` was -19.4%.
As for `O=c1c(O)c(-c2ccc3c(c2)OCO3)oc2ccccc12`, the figure is 12% (active).
`Cc1ccc(NS(=O)(=O)c2ccc(NC(=O)c3ccccc3C(=O)O)cc2)cc1C`: the activity change, less the hit threshold is -17%.
In the case of `COc1cc(NC(=O)c2cc(-c3cccnc3)nc3ccc(C)cc23)c(OC)cc1Cl`, the activity change, less the hit threshold was -13.9%.
The value for `C=CCN(CC=C)C(=S)NC(=O)c1ccc(C)c(Br)c1` was 135% (active); that for `COc1cc(OC)cc(C(=O)NC(=S)Nc2ccc(NC(=O)c3ccco3)cc2)c1` was -20.6%.
As for `CON/C=N/C(=S)Nc1ncc(C(F)(F)F)cc1Cl`, the figure is 29.7% (active).
As for `CC1CCN(c2ccccc2NC(=S)NC(=O)c2ccco2)CC1`, the figure is -14.3%; as for `COc1ccc(-n2nc(C)cc2Nc2ccccc2C(=O)O)cc1`, 21.8% (active); as for `S=c1nc(-c2ccccc2)[nH]c2ccc(Br)cc12`, 135% (active).
Take `CC(C)CN1C(=O)/C(=C/c2cccs2)NC1=S`: the activity change, less the hit threshold was 83.6% (active).
The value for `CCOc1ccc(/C=C2\CCc3ccccc3C2=O)cc1` was -13.5%; that for `COc1ccc(NC(=O)COC(=O)c2c(C)noc2C)c(OC)c1` was -8.1%; that for `O=C(O)CCCN1C(=O)C2C3c4ccccc4C(c4ccccc43)[C@@H]2C1=O` (some centres not stated) was -24.6%.
`S=c1[nH]cnc2scc(-c3ccccc3)c12`: the activity change, less the hit threshold is 44.9% (active).
With `O=C(Cc1cccs1)Nn1c(Cc2cccs2)nc2ccccc2c1=O`, the activity change, less the hit threshold is 54.3% (active).
As for `CCOC(=O)c1sc2nc(C)[nH]c(=S)c2c1C`, the figure is 4.9% (active); as for `Cc1ccc(NC(=O)c2ccc(CNS(=O)(=O)c3cccc(C(F)(F)F)c3)cc2)cc1`, -15.6%.
For the compound `CCOC(=O)c1c(-c2ccccc2)csc1NC(=S)NC`, the activity change, less the hit threshold was 19% (active).
Turning to `COCc1cc(C)nc(OCC(=O)N/N=C/c2ccc(-c3cc([N+](=O)[O-])ccc3Cl)o2)c1C#N`, the activity change, less the hit threshold was -8.1%.
The value for `CSc1ccccc1-n1nnnc1SCC(=O)Nc1cc(C)ccc1C` was -20.8%; that for `Cc1ccc(NC(=O)CSc2nnc(C3CC3)n2CC2CCCO2)c(C)c1` (configuration not stated) was -18.6%; that for `O=c1c2ccc(Cl)cc2nc(-c2cccc(C(F)(F)F)c2)n1O` was 118% (active).
As for `CC(=O)c1ccc(S(=O)(=O)NCc2ccc(C(=O)N(C)CC(=O)Nc3cccc(F)c3)cc2)cc1`, the figure is -9.1%.
The value for `Cc1ccc(/C=C/C(=O)c2ccccc(=O)c2O)c(C)c1` was 40.1% (active).
With `N#Cc1ccccc1OCCN1C(=O)c2ccccc2C1=O`, the activity change, less the hit threshold was -7.5%.
Turning to `Nc1ccc(Cl)c(NC(=O)c2cccs2)c1`, the activity change, less the hit threshold is -12.3%.
Take `Cc1ccccc1NC(=O)CSc1ccsc1[N+](=O)[O-]`: the activity change, less the hit threshold was -24.3%.
The value for `O=C(OCc1ccc(F)cc1)c1cc(S(=O)(=O)N2CCCCC2)ccc1N1CCOCC1` was -12.7%; that for `Cc1csc(NC(=O)c2cn3ccccc3n2)n1` was -15.1%.
As for `Cc1cccc(NC(=O)C(=O)NNC(=O)c2ccc(C(C)(C)C)cc2)c1`, the figure is 110% (active); as for `Cc1cccc(C(=O)CC(=O)c2cc(Cl)ccc2O)c1`, -14.2%.
As for `CCOC(=O)C1=C(Cn2cnc3ccccc32)NC(=O)NC1c1cc(C)ccc1C` (configuration not stated), the figure is -19.4%; as for `O=C(CN1CCCCCCC1)Nc1cccc(Cl)c1Cl`, -20.9%.
On to `COc1cc(NC(=O)CCCOc2ccc(Cl)cc2Cl)c(C(=O)O)cc1OC`, for which the activity change, less the hit threshold is -18.7%.
In the case of `Nc1ccc(NC(=O)Nc2ccc(N)cc2)cc1`, the activity change, less the hit threshold is -14.5%.
As for `CCC(=O)Nc1ccc(N2CCOCC2)c(S(=O)(=O)Nc2ccc(OC)cc2)c1`, the figure is -22.6%.
Take `O=C(NCCc1nnc2ccc(NCc3ccc(Cl)cc3)nn12)c1ccccc1`: the activity change, less the hit threshold was -7.7%.
As for `O=C(NC(=S)Nc1ccccc1N1CCCC1)c1cccs1`, the figure is -17.3%; as for `COc1cc(NS(=O)(=O)c2ccc(NC(=S)Nc3ccccc3)cc2)nc(OC)n1`, -20.8%; as for `O=C(O)CN1C(=O)C(=O)N(Cc2ccc(C(F)(F)F)cc2)C1=O`, -4.3%.
As for `CC(=O)NCCC(=O)N(C)CC1CCN(CCc2cccc(C(F)(F)F)c2)CC1`, the figure is -13.4%; as for `CSC1=C(C#N)C(CC(C)C)C2=C(CCCC2=O)N1` (configuration not stated), -12.3%.
`COc1ccccc1C(=O)NC(=S)NNC(=O)c1sc2ccccc2c1Cl`: the activity change, less the hit threshold is 77% (active).
For the compound `CC1Cc2cc(S(=O)(=O)NCc3ccccc3)ccc2N1C(=O)C1CCC1` (configuration not stated), the activity change, less the hit threshold is -20.4%.
As for `COc1ccccc1-n1cnc2cc(NS(=O)(=O)c3ccc(Br)cc3)ccc21`, the figure is -25.5%.
In the case of `Cn1ncc2c(NNC(=O)Cc3ccccc3)ncnc21`, the activity change, less the hit threshold is -14.4%.
The value for `COc1ccccc1C(=O)NNC(=O)C(=O)NCc1ccccc1` was 18.8% (active); that for `CCCCn1nnc(NC(=O)Cc2ccc(Cl)cc2)n1` was -11.7%; that for `COc1ccc2nc(/N=C/c3c(C)[nH]n(-c4ccc(C)cc4)c3=O)sc2c1` was 103% (active).
With `Cn1nc(C(F)(F)F)c(-c2ccc(Br)cc2)c1NC(=O)c1cccnc1`, the activity change, less the hit threshold is -21.4%.
On to `Cc1cc(C(=O)NCCN2C(=O)S/C(=C\c3cccs3)C2=O)ccc1[N+](=O)[O-]`, for which the activity change, less the hit threshold was -16.8%.
As for `CCOc1ccc(NC(=O)C2C(C(=O)O)C3(Cl)C(Cl)=C(Cl)C2(Cl)C3(Cl)Cl)cc1` (configuration not stated), the figure is -15.5%; as for `O=C(COc1ccc2ccccc2c1)Nc1ccc(Br)cc1C(=O)O`, -9%; as for `NC(=O)c1cccc(N=Cc2cc(Cl)cc(Cl)c2O)c1`, 28.8% (active).
The value for `Cc1cccc(NC(=O)CN2C(=O)S/C(=C\c3cccn3-c3cccc(C(=O)O)c3)C2=O)c1` was -18.5%.
The value for `CCCN(CC(=O)Nc1ccccc1C)C(=O)CCl` was -25.4%; that for `CCOc1ccc(NC(=S)NS(=O)(=O)c2cc(Br)ccc2OCC)cc1` was 35.9% (active); that for `CCCn1nnnc1NC(=O)c1cc(Cl)ccc1Cl` was -33.4%.
For `C/C(=N\Nc1nc2ccccc2nc1C)c1ccccc1O`, the activity change, less the hit threshold was 7.3% (active).
As for `Cc1ccc2cc(CCNC(=O)C(=O)c3c(C)[nH]c4ccccc34)c(=O)[nH]c2c1`, the figure is -20.7%; as for `Cc1ccc(-n2ccc(=O)c(C(=O)Nc3ccc(S(=O)(=O)Nc4nccs4)cc3)n2)cc1`, -13.6%; as for `COCC(=O)Nc1cc(C)cn(Cc2c(F)cccc2Cl)c1=O`, -15.1%.
The value for `Cc1ccc(OCC(=O)Nn2cnc3ccccc32)cc1` was -12.3%; that for `CSc1ccc(/C=N/NC(=O)c2cccs2)cc1` was -22.9%.
The value for `CCOC(=O)NC(=S)Nc1ccc(C(C)(C)C)cc1Br` was 2.1% (active).
As for `Cc1ccc(Cn2c(=S)[nH]c3ccccc3c2=O)cc1`, the activity change, less the hit threshold is -6.4%.
As for `C=CCc1cc(Cl)ccc1OCCOCCN(C)C`, the figure is -18.7%.
The value for `CCOC(=O)C(=CNc1ccc(OC)cc1[N+](=O)[O-])C(=O)OCC` was -13.9%.
With `CCOC(=O)C1=C(O)c2ccccc2C(=O)/C1=C\c1ccc(CC)cc1`, the activity change, less the hit threshold was -1.8%.
`Clc1cccc(-c2ccc(C=Nc3ccc(N4CCOCC4)cc3)o2)c1Cl`: the activity change, less the hit threshold was -8.8%.
As for `Cc1ccc(Nc2nc(-c3ccncc3)cs2)cc1`, the figure is -17.9%; as for `Cc1nnc(SCC(=O)Nc2nccs2)n1N`, -19.4%.
In the case of `COc1ccc(CCNC(=O)C(=O)Nc2ccc3c(c2)OCO3)cc1OC`, the activity change, less the hit threshold is -19%.
In the case of `Cn1c(=O)c2sc3c(c2n(CC(=O)Nc2ccccc2)c1=O)COC(C)(C)C3`, the activity change, less the hit threshold was -11.1%.
The value for `Cc1cccc(NC(=S)NNC(=O)c2csc3c2CCC(C)C3)c1` (configuration not stated) was -8.1%; that for `O=C(CCSCCc1ccccn1)Nc1cccc([N+](=O)[O-])c1` was -11.2%.
As for `O=C(NC(=S)N(Cc1ccccc1)Cc1ccccc1)c1ccccc1F`, the figure is 38.8% (active).
As for `Oc1c(Cl)cc(Cl)cc1C=Nc1ccc(Br)cc1`, the figure is 38.8% (active); as for `O=C(COC(=O)C1CCC(=O)N1)Nc1ccc(Oc2ccccc2)cc1` (configuration not stated), -11%.
In the case of `COc1cc(OC)cc(C(=O)O/N=C(\N)c2cccc(C)c2)c1`, the activity change, less the hit threshold is -9.7%.
As for `C=CCn1c(N2CCCCCC2)nc2c1c(=O)n(C)c(=O)n2C`, the figure is -13.9%; as for `O=C(COC(=O)/C=C/c1ccc2c(c1)OCO2)NC1CC1`, -11.4%; as for `NC(=O)c1ccsc1NC(=O)CS(=O)(=O)c1ccccc1`, -4.3%.
On to `CCCCCCc1cc2cc(-c3nnc(-c4ccccc4)o3)c(=O)oc2cc1O`, for which the activity change, less the hit threshold is -23.8%.
The value for `C#CCN1C(=O)S/C(=C\c2ccc(-c3ccc(C(=O)O)cc3C)o2)C1=O` was -20.3%.
Take `CC(C)(C)NC(=O)C(=O)NNC(=O)COc1ccc(Br)cc1`: the activity change, less the hit threshold is 41.1% (active).
As for `CC1CCCC(C(=O)OCc2ccccc2)N1` (configuration not stated), the activity change, less the hit threshold was -16.7%.
The value for `Cn1cc(/C=N/n2cnc3scc(-c4ccc(Cl)cc4)c3c2=O)c2ccccc21` was -18.8%.

The record behind these values is PubChem BioAssay AID1942 (Johns Hopkins Ion Channel Center, 2009).
